In PubChem BioAssay (EPA / NIEHS):
Inconclusive results are not listed. Active and inactive are the calls of the source. Rule for the calls: active = hit-call score of the fitted dose curve at least 0.9, where 1 is the maximum; inconclusive = response in the unintended direction; inactive = score below 0.9.

Key:
[1] = TOX21_p53_BLA_p2_viability: Viability Assessment in the Tox21 HCT-116 p53 Agonism Beta-lactamase Assay, Phase 2 (AID 2283591);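 note: actives lower the ATP signal meaning cytotoxicity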
In short: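 Cytotoxicity readout: CellTiter-Glo ATP luminescence, 30 min at room temperature, after the beta-lactamase read. Cells were HCT116 exposed 16 h at 37C to compounds pin-transferred at 217-fold dilution from DMSO stocks.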

[2] = target: Cellular tumor antigen p53 (Homo sapiens) (UniProt P04637); test: TOX21_p53_BLA_p2_ratio: Tox21 HCT-116 p53 Agonism Beta-lactamase Assay, Ratio, Phase 2 (AID 2283592)
In short: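 Readout: blue/green (460/530 nm) FRET emission ratio after 2 h CCF4-AM loading at room temperature, excitation 405 nm. HCT116 p53 bla cells, 16 h compound exposure at 37C, 5% CO2; agonist direction fitted against DMSO baseline.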

[3] = target: Cellular tumor antigen p53 (Homo sapiens) (UniProt P04637); test: TOX21_p53_BLA_p3_ratio: Tox21 HCT-116 p53 Agonism Beta-lactamase Assay, Ratio, Phase 3 (AID 2283596)
In short: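 Cells were seeded at 4000/well, rested 5 h at 37C, then dosed with DMSO compound solutions (217-fold dilution) for 16 h. CCF4-AM substrate was loaded for 2 h at room temperature, and the 460/530 nm emission ratio was fitted for gain of signal versus DMSO.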

[4] = TOX21_p53_BLA_p5_viability: Viability Assessment in the Tox21 HCT-116 p53 Agonism Beta-lactamase Assay, Phase 5 (AID 2283600)
In short: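 ATP luminescence (CellTiter-Glo, 30 min, RT) served as the viability read-out, with loss of signal indicating cytotoxicity. Compounds in DMSO were pinned at a 217-fold dilution onto 4000 cells/well and incubated 16 h, 37C.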

[5] = target: Cellular tumor antigen p53 (Homo sapiens) (UniProt P04637); test: TOX21_p53_BLA_p4_ratio: Tox21 HCT-116 p53 Agonism Beta-lactamase Assay, Ratio, Phase 4 (AID 2283601)
In short: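 Signal is the blue/green (460nm/530nm) ratio of cleaved versus uncleaved CCF4-AM substrate, read after 2 h substrate loading. Cells were HCT116 carrying the p53-responsive beta-lactamase reporter, dosed 16 h at 37C, 5% CO2; CellTiter-Glo measured in parallel.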

[6] = TOX21_p53_BLA_p4_viability: Viability Assessment in the Tox21 HCT-116 p53 Agonism Beta-lactamase Assay, Phase 4 (AID 2283597);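 note: hits lower the luminescence signal meaning cytotoxicity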
In short: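 ATP content by CellTiter-Glo luminescence, 30 min RT, read after the beta-lactamase ratio step. Cells: HCT116, 4000/well, compound added after 5 h, exposure 16 h at 37C. Signal loss = reduced viability.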

[7] = target: Cellular tumor antigen p53 (Homo sapiens) (UniProt P04637); test: TOX21_p53_BLA_p5_ratio: Tox21 HCT-116 p53 Agonism Beta-lactamase Assay, Ratio, Phase 5 (AID 2283599)
In short: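 Beta-lactamase reporter ratio (blue 460 nm over green 530 nm, 405 nm excitation) after 2 h CCF4-AM loading, in HCT-116 cells exposed 16 h at 37 C to compounds pinned at 217-fold dilution. Increases relative to DMSO baseline scored.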

Measured: outcome

Cellular tumor antigen p53 (Homo sapiens), sequence (P04637 whole entry, looked up): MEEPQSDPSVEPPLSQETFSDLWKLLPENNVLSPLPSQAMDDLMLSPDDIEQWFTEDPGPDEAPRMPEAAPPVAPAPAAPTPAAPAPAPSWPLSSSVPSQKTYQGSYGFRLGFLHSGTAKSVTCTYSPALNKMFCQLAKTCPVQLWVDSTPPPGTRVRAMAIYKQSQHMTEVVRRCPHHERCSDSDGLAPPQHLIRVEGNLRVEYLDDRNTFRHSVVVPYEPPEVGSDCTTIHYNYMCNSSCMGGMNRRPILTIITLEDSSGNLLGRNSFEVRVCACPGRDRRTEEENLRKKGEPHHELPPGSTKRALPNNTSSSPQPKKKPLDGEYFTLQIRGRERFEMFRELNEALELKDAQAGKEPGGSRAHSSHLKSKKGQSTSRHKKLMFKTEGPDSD

O=Cc1ccc(Cl)cc1
not listed: [6] | [7]
inactive: all other assays above

CO[C@H]1O[C@H](CO)[C@@H](O)[C@H](O)[C@H]1O
inactive: [1] | [2] | [6]

Cc1cc(C)cc(OCC2CNC(=O)O2)c1 (stereo not given)
inactive: [1] | [2] | [3] | [5]

CC(C)Cn1cnc2c(N)nc3ccccc3c21
inactive: [1] | [2] | [3] | [4]

Cc1cn([C@H]2C[C@H](F)[C@@H](CO)O2)c(=O)[nH]c1=O
not listed: [6] | [7]
inactive: all other assays above

Cc1cc2c(OCC(CNC(C)(C)C)OC(=O)c3ccccc3)cccc2[nH]1 (stereo not given)
inactive: [1] | [2] | [3] | [4]

C=CC(=O)OCCCCCCCC
inactive: [1] | [2] | [6] | [4]

CCN1CCC[C@H]1CNC(=O)c1c(O)c(Cl)cc(Cl)c1OC
not listed: [3] | [5]
inactive: all other assays above

Cc1ccc(N=Nc2c(O)c(C(=O)O)cc3ccccc23)c(S(=O)(=O)O)c1
not listed: [3] | [4]
inactive: all other assays above

CCCCCCCC/C=C\CCCCCCCCN
not listed: [3] | [4]
inactive: all other assays above

CCOC(=O)[C@H](CCc1ccccc1)N[C@H]1CCCN2CCC[C@@H](C(=O)O)N2C1=O
not listed: [3] | [4]
inactive: all other assays above

C[C@@H]1O[C@@H](O[C@@H]2[C@@H](O)[C@H](OCCc3ccc(O)c(O)c3)O[C@H](CO[C@@H]3O[C@H](CO)[C@@H](O)[C@H](O)[C@H]3O)[C@H]2OC(=O)/C=C/c2ccc(O)c(O)c2)[C@H](O)[C@H](O)[C@H]1O
inactive: [1] | [2] | [6] | [4]

CN1CCN(CCCN2c3ccccc3Sc3ccc(S(=O)(=O)N(C)C)cc32)CC1
not listed: [3]
inactive: all other assays above

CC(O)c1ccccc1 (stereo not given)
not listed: [3] | [7]
inactive: all other assays above

Cc1cc(Cl)c(C)cc1Cl
not listed: [3] | [4]
inactive: all other assays above

CCCC(C)C(=O)O (stereo not given)
not listed: [3] | [5]
inactive: all other assays above

O=C(O)c1cccc(O)c1
not listed: [3] | [4]
inactive: all other assays above

O=S(=O)(O)CCS
not listed: [3]
inactive: all other assays above
